# Hits are enriched below; roughly 1.6% of the tested compounds scored in any of these assays.
# KCNQ2 inh – rat KCNQ2 potassium channel inhibitors, primary screen, cell-based, CHO-K1, FluxOR thallium flux, B-score | Potassium voltage-gated channel subfamily KQT member 2 (Rattus norvegicus), O88943 | 20 min; hits give low values | B-score at 10 µM | hit rate 1.1% among 310,000 | AID 2156, 2009;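 active = fluorescence ratio B-score at most minus 3 library SDs, with starting brightness B-score within 2 library SDs, cut at about -5.5 in these data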
# Target sequence (O88943 whole entry, looked up): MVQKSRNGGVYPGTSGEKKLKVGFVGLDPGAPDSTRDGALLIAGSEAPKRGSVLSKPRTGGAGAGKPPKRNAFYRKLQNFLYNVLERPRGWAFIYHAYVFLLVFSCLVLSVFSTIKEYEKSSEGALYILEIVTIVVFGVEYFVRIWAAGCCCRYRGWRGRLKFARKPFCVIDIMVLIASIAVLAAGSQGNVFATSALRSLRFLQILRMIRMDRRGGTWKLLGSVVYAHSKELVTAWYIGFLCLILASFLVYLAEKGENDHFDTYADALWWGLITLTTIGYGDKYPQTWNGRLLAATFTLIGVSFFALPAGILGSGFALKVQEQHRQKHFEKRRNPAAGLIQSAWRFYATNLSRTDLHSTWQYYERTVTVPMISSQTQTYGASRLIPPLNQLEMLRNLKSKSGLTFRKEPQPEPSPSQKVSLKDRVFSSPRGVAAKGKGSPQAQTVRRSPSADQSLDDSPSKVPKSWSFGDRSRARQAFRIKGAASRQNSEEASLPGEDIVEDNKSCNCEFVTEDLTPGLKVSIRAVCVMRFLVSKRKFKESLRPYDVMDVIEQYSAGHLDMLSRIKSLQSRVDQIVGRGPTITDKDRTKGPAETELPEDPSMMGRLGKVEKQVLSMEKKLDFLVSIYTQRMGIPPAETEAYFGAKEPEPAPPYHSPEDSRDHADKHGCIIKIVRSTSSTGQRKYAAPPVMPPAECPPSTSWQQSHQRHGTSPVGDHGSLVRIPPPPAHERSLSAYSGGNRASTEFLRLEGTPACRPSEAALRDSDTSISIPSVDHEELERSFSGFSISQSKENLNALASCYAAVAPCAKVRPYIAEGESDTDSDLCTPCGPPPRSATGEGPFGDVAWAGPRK
# KCNQ2 enhance – potentiators of rat KCNQ2 potassium channel | B-score at 10 µM | AID 2239, 2010 | Potassium voltage-gated channel subfamily KQT member 2 (Rattus norvegicus), O88943 | CHO-K1 KCNQ2, FluxOR thallium flux fluorescence; hits give high values | hit rate 0.54% among 310,000;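 active = fluorescence ratio B-score at least 3 SD of library B-scores, with initial fluorescence B-score within 3 of them, cut at about 5.3 in these data; same plate scores as AID 2156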;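 also: B-score of peak minus minimum over baseline fluorescence ratio after K+ and Tl+ stimulus; positive B-score means potentiation of KCNQ2 with more thallium influx and brighter signal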
# * = called active by the depositor; i = inactive; nt = no result shown.
SMILES,KCNQ2 inh,KCNQ2 enhance
COc1ccc2nc(NC(=O)Nc3cccc4ccccc34)sc2c1,i,nt
COc1ccc(/C=N/Nc2nc(N3CCCC3)nc(N3CCCC3)n2)cc1O,-6.3*,-6.3
Cc1cccnc1NC(=O)CSc1ncnc2sc(C)c(C)c12,i,nt
O=C(CSc1nc2ccccc2nc1N1CCCCC1)N1CCN(c2ccccc2)CC1,-7.7*,-7.7
CC1=C(C(=O)Nc2ccccc2F)C(c2ccsc2)C2=C(CC(c3ccccc3)CC2=O)N1 (configuration not stated),-6.1*,-6.1
O=C(COC(=O)c1cc(S(=O)(=O)N2CCCCC2)ccc1N1CCOCC1)c1ccc(F)cc1,i,nt
O=c1cc(-c2cccs2)oc2ccc(Cl)cc12,i,1.2
c1ccc(SCCCCNC2CCCC2)cc1,i,1.2
CN(Cc1ccccc1)C(=O)[C@@H]1CCCN1S(=O)(=O)c1ccc(Cl)cc1,i,nt
CCN(C(=O)c1cc2c(=O)[nH]c3ccc(C)cc3c2s1)c1ccccc1F,i,13*
Cc1ccc(N2CCN(S(=O)(=O)c3ccc4oc(=O)ccc4c3)CC2)c(C)c1,i,1.8
COc1cccc(C(=O)Nc2nc(-c3ccccc3)c(-c3ccccc3)o2)c1,i,2.3
O=C(c1cnn2c(C(F)(F)F)cc(-c3ccc(F)cc3)nc12)N1CCc2ccccc2C1,-6.3*,-6.3
CN(C)c1ccc(N2C(=NC(=O)CCC3CCCC3)SC3CS(=O)(=O)CC32)cc1 (configuration not stated),i,nt
Cc1c(Cc2ccccc2)c(=O)oc2cc(O)cc(O)c12,i,0.19
Cc1cc(OCC(=O)N2CCN(c3ccccn3)CC2)cc(C)c1Br,-6*,-6
CCSc1nnc(NC(=O)CC)s1,i,0.02
CC12CCC(=O)N1C(C(=O)NCc1ccccc1Cl)CS2 (configuration not stated),-5.8*,-5.8
CC(=O)Nc1ccc(CN2CCCN(C)CC2)cc1,i,nt
C=CCn1c(=O)c(C(=O)Nc2ccc(C)cn2)c(O)c2ccccc21,i,nt
COc1ccccc1NC(C)C(=O)N/N=C/c1ccccc1OCc1cccc(Br)c1 (configuration not stated),-6.3*,-6.3
Cc1ccc2c(C(=O)CCl)c(C)[nH]c2c1,i,nt
CCOc1ccccc1NC(=O)C(OC(=O)c1ccc(O)cc1)c1ccccc1 (configuration not stated),i,nt
NC(=O)N/N=C/c1ccccc1OCc1cccc2ccccc12,i,0.42
Oc1ccc(N=Nc2ccc(Br)cc2)c(O)c1,i,0.38
SMILES,KCNQ2 inh,KCNQ2 enhance
CCC(C)NC(=O)COC(=O)c1oc2ccccc2c1CSc1ccc(Cl)cc1 (configuration not stated),-6.1*,-6.1
O=C(c1ccc(-c2cccc(C(F)(F)F)c2)o1)N1CCCCCCC1,-6.2*,-6.2
CCn1c2c(c(=N)c3c1CCC3)CCC2,i,nt
CCc1cc(C(=O)OC)c(NC(=O)C2CC(=O)NN2Cc2ccccc2)s1 (configuration not stated),-5.9*,-5.9
Cc1cc(C)c(NC(=S)NC(CO)(CO)CO)c(C)c1,i,nt
COc1cccc(NC(=O)COC(=O)c2ccc(S(=O)(=O)NCc3ccco3)cc2)c1,i,1.7
Cc1ccc(/C=C2\SC(=S)N(/N=C/c3cc([N+](=O)[O-])ccc3O)C2=O)o1,i,nt
CC(C)CN1CCC(=O)N([C@H](CSc2ccccc2)Cc2ccccc2)CC1,-5.7*,-5.7
COc1ccccc1NC(=O)/C(=C/c1cccc([N+](=O)[O-])c1)c1ccccc1,-6*,-6
Cc1ccc(-c2nc3c4ccccc4ccn3c2CN2CCCCC2)cc1,i,nt
Cc1cccc(N2C(=O)c3ccc(C(=O)Nc4ccccn4)cc3C2=O)c1,i,0.05
COC(=O)C1=C(C(=O)OC)SC(=C2C(=S)C(C)(C)N(C(=O)C(C)C)c3ccccc32)S1,i,nt
Cc1ccc(-c2noc(N=O)c2NO)cc1,i,nt
c1ccc(Oc2cccc(Oc3ccccc3)n2)cc1,i,nt
COc1ccc(N2CCN(C(=O)c3oc4ccccc4c3C)CC2)cc1,i,nt
CCc1nc2ccccc2c(C(=O)OCCN2C(=O)c3ccccc3C2=O)c1C,-9.6*,-9.6
O=C(O)c1cccc(Nc2ccnc(Nc3cccc(C(=O)O)c3)n2)c1,i,nt
CCc1noc(C)c1C(=O)OC(C)C(=O)Nc1ccccc1OC (configuration not stated),i,nt
Cc1cc(N2CCOCC2)nc(NCc2ccccc2)n1,i,2.1
COc1ccc(C2=NN(C(=O)CCC(=O)O)C(c3ccccc3F)C2)cc1 (configuration not stated),i,nt
CCCN(/C=N/c1sc2c(c1C#N)CCCCC2)CCC,-7.9*,-7.9
CCN(CC)C(=O)C(=O)c1cn(CCOc2ccccc2)c2ccccc12,-7.3*,-7.3
Cc1nn(-c2ccccc2)c2c1C(c1ccc([N+](=O)[O-])cc1)N1C(=N2)C(=O)Nc2ccccc21 (configuration not stated),i,3.6
CCN1CCC2(CC1)Oc1c(OC)cccc1C1CC(c3cccnc3)=NN12 (configuration not stated),i,0.75
COC(=O)CC1C(=O)NCCN1C(=S)Nc1ccccc1Cl (configuration not stated),i,nt
SMILES,KCNQ2 inh,KCNQ2 enhance
COc1ccc(-n2nc(C(=O)NCC(=O)N3CCN(c4ccccn4)CC3)c3ccccc3c2=O)cc1,-8.2*,-8.2
Cc1cccc(C)c1-n1c(C)cc(/C=N\NC(=O)CC(=O)NC2CCCCC2)c1C,i,8.4*
COc1ccc(NC(=O)CN(C)C(=O)Cc2ccc(S(=O)(=O)N3CCOCC3)s2)cc1,i,nt
O=C(O)C1CCN(S(=O)(=O)c2ccc(N3CCC(O)CC3)c([N+](=O)[O-])c2)CC1,i,nt
CC(Oc1cccc(Cl)c1)C(=O)Nc1cc(S(=O)(=O)N2CCCCC2)ccc1N1CCOCC1 (configuration not stated),-7.6*,-7.6
Cc1ccc(C)c(N2CCN(c3ccncc3N)CC2)c1,i,0.28
CCOC(=O)c1oc2ccccc2c1NC(=O)CCl,i,nt
Cc1cccc2cc(CN(Cc3cccnc3)C(=O)c3cccs3)c3nnnn3c12,i,nt
CN1CCN(S(=O)(=O)c2cccc(C(=O)Nc3cc(C(F)(F)F)ccc3N3CCCCC3)c2)CC1,-7.3*,-7.3
COc1ccc(C(=O)COC(=O)C(CCSC)NC(=O)COc2ccccc2)cc1 (configuration not stated),i,0.22
Cc1ccccc1NC1=NC(=S)N(c2ccccc2)C12CCOC(C)(C)C2 (configuration not stated),i,0.22
O=C(NC(=S)Nc1cccc(NC(=S)NC(=O)c2ccco2)n1)c1ccco1,i,nt
CCNC(=S)Nc1scc(-c2ccccc2)c1C(=O)OCC,i,12*
